# Measurements as given in PubChem BioAssay.
# The source made the active and inactive calls. Rule as the data show it, unless noted: active = inhibition above about 80%; inactive = the rest.
# Columns and labels:
# [1] = LFS_MB_P medulloblastoma growth inhibition, cell-based, chromothripsis tumors, cisplatin or BGB combos (AID 1671449); conditions: LFS_MB_P medulloblastoma cells;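 also: cells exposed for 96 hours; 0% = vehicle DMSO and 100% = killing by high DMSO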
# [2] = HDN33 neuroblastoma growth inhibition, cell-based, chromothripsis tumors, cisplatin or BGB combos (AID 1671450); conditions: HDN33 neuroblastoma cells, stronger effect = higher value;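 also: cells exposed to compound for four days; 0% = vehicle DMSO and 100% = cell killing by high DMSO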
# [3] = ICB984 medulloblastoma cell growth inhibition, synergistic combos for chromothripsis tumors, cisplatin or BGB combos (AID 1671451; call rule not given here;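 also: cells exposed for 96 hours before readout; 0% = vehicle DMSO and 100% = killing by high DMSO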); conditions: ICB984 medulloblastoma cells, drug combinations, stronger effect = higher value
# [4] = LFS_MB_1R medulloblastoma cell growth inhibition, synergistic combos for chromothripsis tumors, cisplatin or BGB combos (AID 1671452); conditions: LFS_MB_1R medulloblastoma cells, stronger effect = higher value;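 also: cells exposed for 96 hours before readout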
# [5] = HTB85 osteosarcoma cell growth inhibition, synergistic combos for chromothripsis tumors, BGB or cisplatin IC20 combos (AID 1671453); conditions: HTB85 osteosarcoma cells, drug combinations, stronger effect = higher value;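 also: cells exposed for 96 hours before readout; 0% = vehicle DMSO and 100% = high DMSO killing control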
# [6] = CRL2098 osteosarcoma cell growth inhibition, synergistic combos for chromothripsis tumors, BGB or cisplatin IC20 combos (AID 1671454); conditions: CRL2098 osteosarcoma cells, drug combinations, stronger effect = higher value;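 also: cells exposed for 96 h before readout; 0% = vehicle DMSO and 100% = killing by high DMSO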
# [7] = HD-MB03 medulloblastoma cell growth inhibition, synergistic combos for chromothripsis tumors, BGB or cisplatin IC20 combos (AID 1671455; in the data active = inhibition above about 83%;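 also: 0% = vehicle DMSO and 100% = high DMSO as cytotoxic control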); conditions: HD-MB03 medulloblastoma cells, stronger effect = higher value
# [8] = UWB1.289 ovarian carcinoma cell growth inhibition, synergistic combos for chromothripsis tumors, BGB or cisplatin combos (AID 1671456); conditions: UWB1.289 ovarian carcinoma cells, stronger effect = higher value;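 also: cells exposed to compound for four days; 0% = vehicle DMSO and 100% = killing by high DMSO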
# [9] = LFS_MB_2R medulloblastoma cell growth inhibition, synergistic combos for chromothripsis tumors, cisplatin combos (AID 1671457); conditions: LFS_MB_2R medulloblastoma cells, stronger effect = higher value;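 also: cells exposed to compound for four days before readout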
# [10] = MDA-MB-436 breast carcinoma cell growth inhibition, synergistic combos for chromothripsis tumors, BGB or cisplatin combos (AID 1671458; call rule not given here;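 also: cells exposed for 96 hours; 0% = vehicle DMSO and 100% = killing by high DMSO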); conditions: MDA-MB-436 breast carcinoma growth inhibition, drug combinations, stronger effect = higher value
# [11] = UWB1.289_BRCA1 ovarian cancer growth, cell-based, BGB or cisplatin combinations (AID 1671459); conditions: UWB1.289 BRCA1 ovarian carcinoma, drug combinations, stronger effect = higher value
# [12] = human astrocyte viability loss, single and combined drugs, cytotoxicity control for chromothriptic childhood tumor combination screen, cell-based, BGB or cisplatin IC20 combos (AID 1671460); conditions: Human astrocytes, drug combinations, stronger effect = higher value;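 also: cells exposed to compounds for 96 hours before viability readout; 0% = vehicle and 100% = killing control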
# [13] = growth inhibition of BT084 medulloblastoma cells, cell-based, ICGC_MB145, cisplatin and BGB IC40 combos (AID 1671461); conditions: drug combinations, stronger effect = higher value;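 also: cells exposed to drugs for 96 hours; 0% = vehicle DMSO and 100% = high DMSO full killing control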
# [14] = growth inhibition of RCMB18 medulloblastoma cells, cell-based, cisplatin and BGB IC40 combos (AID 1671462); conditions: stronger effect = higher value;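 also: cells exposed to compound for four days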
# [15] = growth inhibition of CRL1545 osteosarcoma cells, cell-based, cisplatin and BGB IC20 combos (AID 1671464); conditions: stronger effect = higher value;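 also: cells exposed to compound for 96 hours before readout; 0% = vehicle DMSO and 100% = high DMSO killing control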
# [16] = at 0.5 µM, stronger effect = higher value
# [17] = measured here: combination with BGB IC20, at 0.005 µM
# [18] = measured here: combination with BGB IC40, at 0.005 µM
# [19] = measured here: combination with BGB IC40, at 0.05 µM
# [20] = measured here: combination with cisplatin, at 0.5 µM, stronger effect = higher value
# [21] = measured here: combination with cisplatin, at 5 µM, stronger effect = higher value
# [22] = measured here: with BGB IC20 combination, at 0.5 µM
# [23] = measured here: with cisplatin IC20 combination, at 0.5 µM
# [24] = measured here: 5 uM single agent, at 5 µM
# [25] = measured here: combination with cisplatin, at 0.5 µM
# [26] = measured here: combination with cisplatin, at 5 µM
# [27] = measured here: with BGB IC20, at 0.5 µM
# [28] = measured here: with BGB IC20, at 5 µM
# [29] = measured here: with cisplatin IC20, at 0.5 µM
# [30] = measured here: with cisplatin IC20, at 5 µM
# [31] = measured here: combination with BGB at IC20, at 0.5 µM
# [32] = measured here: combination with cisplatin at IC20, at 0.5 µM
# [33] = measured here: combo with BGB at IC20, at 0.5 µM
# [34] = measured here: combo with cisplatin at IC20, at 0.5 µM
# [35] = measured here: inhibition with BGB combination, at 0.05 µM
# [36] = measured here: inhibition with cisplatin combination, at 0.05 µM
# [37] = measured here: BGB combination, at 0.5 µM
# [38] = measured here: BGB combination, at 5 µM
# [39] = measured here: cisplatin combination, at 0.5 µM
# [40] = measured here: cisplatin combination, at 5 µM
# [41] = BGB combination, concentration series, at 5 µM
# [42] = cisplatin combination, concentration series, at 5 µM
# [43] = measured here: combo with BGB IC20, at 0.5 µM
# [44] = measured here: combo with cisplatin IC20, at 0.5 µM
# [45] = cisplatin combination, at 0.5 µM
# [46] = measured here: BGB IC40 combination 0.05 uM, at 0.05 µM
# [47] = measured here: BGB IC40 combination, at 0.05 µM
smiles,measurement,setting,value
C=C1CCC(O)CC1=CC=C1CCCC2(C)C1CCC2C(C)C=CC(C)C(C)C (stereo unspecified),inhibition,[1]; [16],-12.3% (inactive)
same,inhibition,[1]; [17],-24.6%
same,inhibition,[1]; [18],-11.2%
same,inhibition,[1]; [19],-19.6%
same,inhibition,[1]; [20],-17.3%
same,inhibition,[1]; [21],-80.9%
same,inhibition,"[2]; BGB combo, at 5 µM",-2.75%
same,inhibition,[2]; at 0.5 µM,5.6% (inactive)
same,inhibition,"[2]; cisplatin combo, at 5 µM",6.61%
same,inhibition,[2]; [22],7.28%
same,inhibition,[2]; [23],3.61%
same,inhibition,"[2]; single agent, at 5 µM",5.11%
same,inhibition,"[3]; BGB IC20 combo, at 0.005 µM",-16.8%
same,inhibition,"[3]; BGB IC40 combo, at 0.005 µM",-28.1%
same,inhibition,"[3]; BGB IC40 combo, at 0.05 µM",22.2%
same,inhibition,[3]; at 0.5 µM,-8.49% (inactive)
same,inhibition,"[3]; cisplatin combo, at 0.05 µM",22.2%
same,inhibition,"[3]; cisplatin combo, at 0.5 µM",-55.6%
same,inhibition,"[3]; cisplatin combo, at 5 µM",-22.2%
same,inhibition,[3]; [24],-22.8%
same,inhibition,[4]; at 0.5 µM,14.3% (inactive)
same,inhibition,[4]; [19],15.9%
same,inhibition,[4]; [25],28.4%
same,inhibition,[4]; [26],4%
same,inhibition,[5]; at 0.5 µM,-12.4% (inactive)
same,inhibition,[5]; [27],-26.3%
same,inhibition,[5]; [28],9.36%
same,inhibition,[5]; [29],-19%
same,inhibition,[5]; [30],1.54%
same,inhibition,"[5]; single agent, at 5 µM",12%
same,inhibition,[6]; at 0.5 µM,-3.6% (inactive)
same,inhibition,[6]; [31],-1.76%
same,inhibition,[6]; [32],19.2%
same,inhibition,[7]; at 0.5 µM,-7.66% (inactive)
same,inhibition,[7]; [33],-6.27%
same,inhibition,[7]; [34],-11.7%
same,inhibition,[8]; at 0.5 µM,-2.68% (inactive)
same,inhibition,[8]; [35],-16.7%
same,inhibition,[8]; [36],-7.51%
same,inhibition,[9]; at 0.5 µM,-22.6% (inactive)
same,inhibition,[9]; [25],-24.1%
same,inhibition,[9]; [26],-14.6%
same,inhibition,[10]; at 0.5 µM,-12.5% (inactive)
same,inhibition,[10]; [37],-17.5%
same,inhibition,[10]; [38],-14.8%
same,inhibition,[10]; [39],-15.7%
same,inhibition,[10]; [40],-13.9%
same,inhibition,[11]; [41],18.4%
same,inhibition,[11]; at 0.5 µM,-4.82% (inactive)
same,inhibition,[11]; [42],27.5%
same,inhibition,[12]; at 0.5 µM,2.39% (inactive)
same,inhibition,[12]; [43],0.485%
same,inhibition,[12]; [44],-12%
same,inhibition,[13]; at 0.5 µM,-17.5% (inactive)
same,inhibition,[13]; [45],-35.1%
same,inhibition,"[13]; cisplatin combination, at 5 µM",-77.9%
same,inhibition,[13]; [46],22.6%
same,inhibition,"[13]; single agent, at 5 µM",-13.5%
same,inhibition,[14]; at 0.5 µM,-6.63% (inactive)
same,inhibition,"[14]; cisplatin combo, at 5 µM",-19.4%
same,inhibition,[14]; [47],-24%
same,inhibition,[14]; [25],-21.7%
same,inhibition,"[14]; single agent, at 5 µM",-13.3%
same,inhibition,[15]; at 0.5 µM,-21.7% (inactive)
same,inhibition,[15]; [22],16.4%
same,inhibition,[15]; [23],-40.8%
same,inhibition,"[15]; single agent, at 0.05 µM",37.2%
same,inhibition,"[15]; single agent, at 5 µM",10.9%
CC(C)c1ccc(-c2cc(=O)c3ccccc3o2)cc1,inhibition,[1]; [16],-1.02% (inactive)
same,inhibition,[1]; [17],-13.4%
same,inhibition,[1]; [18],-27.4%
same,inhibition,[1]; [19],8.34%
same,inhibition,[1]; [20],64.5%
same,inhibition,[1]; [21],60.2%
same,inhibition,"[2]; BGB combo, at 5 µM",30.8%
same,inhibition,[2]; at 0.5 µM,-12.3% (inactive)
same,inhibition,"[2]; cisplatin combo, at 5 µM",30.4%
same,inhibition,[2]; [22],-6.46%
same,inhibition,[2]; [23],-22.2%
same,inhibition,"[2]; single agent, at 5 µM",42.1%
same,inhibition,"[3]; BGB IC20 combo, at 0.005 µM",5.4%
same,inhibition,"[3]; BGB IC40 combo, at 0.005 µM",-31.5%
same,inhibition,"[3]; BGB IC40 combo, at 0.05 µM",14.8%
same,inhibition,[3]; at 0.5 µM,-18.8% (inactive)
same,inhibition,"[3]; cisplatin combo, at 0.05 µM",11.4%
same,inhibition,"[3]; cisplatin combo, at 0.5 µM",-24.5%
same,inhibition,"[3]; cisplatin combo, at 5 µM",-45%
same,inhibition,[3]; [24],-10.3%
same,inhibition,[4]; at 0.5 µM,-36.4% (inactive)
same,inhibition,[4]; [19],-28.3%
same,inhibition,[4]; [25],-81.6%
same,inhibition,[4]; [26],18.3%
same,inhibition,[5]; at 0.5 µM,-40.2% (inactive)
same,inhibition,[5]; [27],-39.8%
same,inhibition,[5]; [28],1.8%
same,inhibition,[5]; [29],-59.9%
same,inhibition,[5]; [30],17.5%
same,inhibition,"[5]; single agent, at 5 µM",16.9%
same,inhibition,[6]; at 0.5 µM,-58.5% (inactive)
same,inhibition,[6]; [31],-35.3%
same,inhibition,[6]; [32],-37.3%
same,inhibition,[7]; at 0.5 µM,-10% (inactive)
same,inhibition,[7]; [33],-14%
same,inhibition,[7]; [34],-4.48%
same,inhibition,[8]; at 0.5 µM,-15.3% (inactive)
same,inhibition,[8]; [35],-31.9%
same,inhibition,[8]; [36],-16.9%
same,inhibition,[9]; at 0.5 µM,-14.3% (inactive)
same,inhibition,[9]; [25],-16.1%
same,inhibition,[9]; [26],41.6%
same,inhibition,[10]; at 0.5 µM,-11.1% (inactive)
same,inhibition,[10]; [37],-14.1%
same,inhibition,[10]; [38],27.2%
same,inhibition,[10]; [39],-11.6%
same,inhibition,[10]; [40],22.8%
same,inhibition,[11]; [41],43.9%
same,inhibition,[11]; at 0.5 µM,-16.7% (inactive)
same,inhibition,[11]; [42],32.9%
same,inhibition,[12]; at 0.5 µM,-3.03% (inactive)
same,inhibition,[12]; [43],2.13%
same,inhibition,[12]; [44],-6.48%
same,inhibition,[13]; at 0.5 µM,-10.1% (inactive)
same,inhibition,[13]; [45],-5.92%
same,inhibition,"[13]; cisplatin combination, at 5 µM",41.9%
same,inhibition,[13]; [46],-23.7%
same,inhibition,"[13]; single agent, at 5 µM",42.7%
same,inhibition,[14]; at 0.5 µM,-14% (inactive)
same,inhibition,"[14]; cisplatin combo, at 5 µM",35.3%
same,inhibition,[14]; [47],-32.1%
same,inhibition,[14]; [25],-17.3%
same,inhibition,"[14]; single agent, at 5 µM",35%
same,inhibition,[15]; at 0.5 µM,-29.6% (inactive)
same,inhibition,[15]; [22],-34%
same,inhibition,[15]; [23],-27.5%
same,inhibition,"[15]; single agent, at 0.05 µM",-43.4%
same,inhibition,"[15]; single agent, at 5 µM",26.5%
